Compounds with a hit are over-represented: about 4.2% of the library has one in this group of screens.
D1 ag = agonists of human D1 dopamine receptor | HEK293 T-REx D1 cells, calcium flux, agonist mode | activation, % at 2 µM | 360,000 compounds, 1% hits | AID 504660; in the data active means activation above about 30%; further: 0% is about no effect
Target sequence (P21728 whole entry, looked up): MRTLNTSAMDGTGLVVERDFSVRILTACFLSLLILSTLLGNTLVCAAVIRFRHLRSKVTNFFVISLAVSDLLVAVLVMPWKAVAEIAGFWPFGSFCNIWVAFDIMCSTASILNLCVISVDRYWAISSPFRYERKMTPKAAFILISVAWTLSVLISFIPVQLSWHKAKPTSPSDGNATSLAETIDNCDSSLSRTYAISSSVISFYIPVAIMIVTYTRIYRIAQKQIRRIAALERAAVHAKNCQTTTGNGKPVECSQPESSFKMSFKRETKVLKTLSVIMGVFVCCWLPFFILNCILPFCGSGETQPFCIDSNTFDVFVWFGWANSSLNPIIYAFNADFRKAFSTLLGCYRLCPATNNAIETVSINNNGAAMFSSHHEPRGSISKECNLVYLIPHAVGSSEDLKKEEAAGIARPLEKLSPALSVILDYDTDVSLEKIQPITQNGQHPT
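Inducible HEK293 T-REx D1 cells, force-coupled to calcium signalling, were plated at 4000 cells/well with tetracycline and held overnight at 30 C. After no-wash calcium dye loading, compound-evoked calcium rise over 180 s flagged agonists.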
D1 antag = blocks dopamine activation of the human D1 receptor; P21728; HEK293 TREx D1 cells, calcium flux, dopamine EC80; active compounds read low; activity change, negative = inhibition, % at 10 µM; 360,000 compounds, 3.2% hits; AID 504652; in the data active means activity change below about -30%; further: on the % scale 0 is the no-effect control and ±100 the full control effect
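Cells carrying a force-coupled, tetracycline-inducible human D1 receptor report calcium flux. Each well gets a 10 s baseline, compound with 180 s monitoring, then an EC80 dopamine stimulus with a second 180 s kinetic read.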
TRPV1 potentiator = potentiators of human vanilloid receptor 1 (TRPV1) | Q8NER1 | 320,000 compounds, 0.02% hits | potentiation, % at 8.33 µM | TRPV1-expressing cells, Fluo-8 calcium influx, capsaicin EC20 potentiation; in the data active means potentiation above about 80%; further: 0% is about no effect
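Fluo-8 calcium influx in TRPV1-expressing cells, kinetic read (ex 480/em 520 nm). Compound added and read 3 min for agonist activity, followed by capsaicin at EC20 final and 2 min further read for enhancement.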
TRPV1 agonist = activates the human vanilloid receptor TRPV1; TRPV1-expressing cells, Fluo-8 calcium influx, agonist mode; Q8NER1; AID 540275; 320,000 compounds, 0.19% hits; activation, % at 8.33 µM; in the data active means activation above about 80%; further: 0% is about no effect
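TRPV1-expressing cells were cultured overnight at 35.5C and loaded with Fluo-8 calcium dye for 40 to 90 min at room temperature. After a 10 s baseline, compound was added and calcium influx was read kinetically for 3 min (ex 480/em 520 nm).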
D1 PAM = potentiators of human D1 dopamine receptor; P21728; 360,000 compounds, 0.036% hits; potentiation, % at 10 µM; HEK293 TREx D1 cells, calcium flux, dopamine EC20 potentiation; in the data active means potentiation above about 30%; further: 0% is about no effect
Numbers without * were called inactive; ? = inconclusive; . = no result given.

SMILES	D1 ag	D1 antag	TRPV1 potentiator	TRPV1 agonist	D1 PAM
Cc1ccc2onc(CC(=O)N3CCN(c4ccc(F)cc4)CC3)c2c1	2	5	.	.	0
CN1C(=O)/C(=C\c2ccc(N(C)C)cc2)OC1=S	523*	-66*	4	?	-6
COc1ccc(N2CCN(c3ncnc4onc(C)c34)CC2)cc1	21	-36*	.	.	-9
Cc1cccc(-n2ncc(C(=O)N3CCOCC3)c2C2CCN(C(=O)OC(C)(C)C)CC2)c1	1	-77*	.	.	-5
CCOc1cccc(C2c3c(oc4ccc(F)cc4c3=O)C(=O)N2CCc2ccc(OC)cc2)c1 (stereo not given)	0	-30*	.	.	-7
Cc1coc2cc3oc(=O)c4c(c3cc12)CCCC4	1	-45*	-7	8	0
O=C(/C=C/c1ccc2c(c1)OCO2)NCCSCc1cccc(Cl)c1	6	-31*	-2	?	-10
CCN(C(=O)c1cc(S(=O)(=O)N2CCCC2)cn1C)c1ccc(OC)cc1	4	2	.	.	-1
O=C(Cc1cccc(C(F)(F)F)c1)NCc1cccc(Cl)c1	2	-19	-17	11	-10
COc1ccc(NCc2nnc(SCC(=O)c3ccc(OC)cc3)n2C)cc1	2	-33*	9	-6	-9
Cc1ccc(C(=O)Nc2cccc(C(=O)OCc3cc(=O)n4nc(C5CC5)sc4n3)c2)cc1	33*	-6	.	.	0
CC(C)CCN1C(=O)c2ccc(C(=O)Nc3ccc(O)cc3C(=O)O)cc2C1=O	2	6	11	2	-2
Cn1ncc(Cl)c1C(=O)N/N=C/c1cccc(OC2CSC2)c1	11	-45*	-4	?	-4
O=C(NCc1cccnc1)Nc1cccc(Cl)c1Cl	4	-30*	-19	?	-8
CCN(CC)S(=O)(=O)c1ccc(C(=O)NCCSc2c(-c3ccc(OC)cc3)[nH]c3ccccc23)cc1	5	0	.	.	-1
CCOc1cc(C(=O)Nc2ccc(-c3nc4ccccc4s3)cc2Cl)cc(OCC)c1OCC	2	3	.	.	-1
O=C(COc1cc(Cl)c(Cl)cc1Cl)Nc1cccc(O)c1	3	-22	6	?	1
O=C1CCc2cc(S(=O)(=O)N3CCCC3C(=O)NC3CCCCCCC3)ccc2N1 (stereo not given)	8	2	?	8	-3
O=C(O)c1ccnc2c(O)cccc12	3	20	.	.	2
Cc1ccccc1CSc1nc2c(sc3ccccc32)c(=O)n1CCCC(=O)NCCCOC(C)C	7	-40*	.	.	-6
Cc1cc2oc(C(=O)Nc3c(C(=O)Nc4ccccc4)oc4ccccc34)cc(=O)c2cc1C	3	-43*	.	.	-1
COc1ccc2c(CNCc3cccs3)c(C(=O)O)n(Cc3ccc(F)cc3Cl)c2c1	0	-5	.	.	0
C=Cc1ccc(Cn2c(=O)n(C)c(=O)c3sccc32)cc1	16	-34*	-4	1	-2
Cc1ccc(-c2nc(N)c3c(-c4ccc(C)cc4)nn(C(C)(C)C)c3n2)cc1	2	-46*	-29	-2	-20
Cc1ccc(C(=O)NCC(=O)OC(C(=O)Nc2cc(C(F)(F)F)ccc2Cl)c2ccccc2)cc1 (stereo not given)	2	11	.	.	1
SMILES	D1 ag	D1 antag	TRPV1 potentiator	TRPV1 agonist	D1 PAM
O=C(NCCc1ccc(Cl)cc1)c1cc2ccccn2n1	2	-30	-29	87*	5
O=[N+]([O-])c1cc(/C=N\O)ccc1Oc1ccc(F)cc1	1	-53*	-11	?	-4
COc1cc(OC)c(OC)cc1CN1CCCC(C(=O)c2ccc3c(c2)OCO3)C1 (stereo not given)	1	-10	10	-1	-5
COc1ccc2c(c1OC)C[N+]1([O-])CCc3cc4c(cc3C1C2)OCO4 (stereo not given)	3	-38*	-12	5	-2
Cc1cccc(N(C)C(=O)CCS(=O)(=O)c2ccc3c(c2)n(C)c(=O)c(=O)n3C)c1	-1	-32*	.	.	-5
CC(=N\NC(=O)c1ccccc1)/C(=N/O)C(=O)Nc1ccccc1	6	-23	-7	-1	-2
